From PMC7862700, “An all-to-all approach to the identification of sequence-specific readers for epigenetic DNA modifications on cytosine”

Tests used:
Assay in all cases: DAPPL (digital affinity profiling via proximity ligation, sequencing); 10 mM Tris-HCl pH 7.5, 50 mM NaCl, 1 mM DTT, 4% glycerol, room temperature, 30 min; GST-TFs on glutathione beads, 16-mer random dsDNA library, 0.1% formaldehyde crosslink after washing; high values mean tight binding
Conditions in all cases: protein: recombinant; tags: N-terminal GST; dsDNA, one strand shown
FEV = molecular target: T1, FEV (Homo sapiens, UniProt Q99581 1-238)
T1 sequence: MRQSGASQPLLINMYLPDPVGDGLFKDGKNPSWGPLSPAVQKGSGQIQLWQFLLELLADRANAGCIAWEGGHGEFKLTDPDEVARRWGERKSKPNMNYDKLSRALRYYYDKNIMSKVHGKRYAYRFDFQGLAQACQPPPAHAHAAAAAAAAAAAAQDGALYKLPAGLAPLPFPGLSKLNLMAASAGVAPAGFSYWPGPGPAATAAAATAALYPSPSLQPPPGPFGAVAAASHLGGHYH
Outline: (§1)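 Human transcription factors carrying a GST fusion were produced in yeast, bound to glutathione beads, tagged with DNA barcodes and pooled together with a tag-only sample. Each pool was held with 200 nmole of a random double-stranded 16-mer DNA library in Tris/NaCl/DTT/glycerol buffer for 30 min at room temperature, then washed, crosslinked in 0.1% formaldehyde, proximity-ligated with BsaI/T4 ligase (1 h, 37 °C), PCR-amplified and sequenced on an Illumina NextSeq500. Binding signal is the read frequency of each hexamer for a given factor divided by its frequency in the tag-only sample.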

ETV5 = ETV5 (Homo sapiens, UniProt P41161 1-510)
Outline: as §1

SPIC = molecular target: T2, SPIC (Homo sapiens, UniProt Q8N5J4 1-248)
T2 sequence: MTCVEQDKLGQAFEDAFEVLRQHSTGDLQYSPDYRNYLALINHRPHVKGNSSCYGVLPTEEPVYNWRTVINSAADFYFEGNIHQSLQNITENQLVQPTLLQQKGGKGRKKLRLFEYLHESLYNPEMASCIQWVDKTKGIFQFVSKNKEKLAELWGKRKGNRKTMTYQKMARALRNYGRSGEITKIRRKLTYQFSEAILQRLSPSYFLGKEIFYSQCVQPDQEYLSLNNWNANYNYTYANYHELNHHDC
Outline: as §1

ELF4 = ELF4 (Homo sapiens, UniProt Q99607 1-663)
Outline: as §1

ETV1 = ETV1 (Homo sapiens, UniProt P50549 1-477)
Outline: as §1

ETV3L = molecular target: T3, ETV3L (Homo sapiens, UniProt Q6ZN32 1-361)
T3 sequence: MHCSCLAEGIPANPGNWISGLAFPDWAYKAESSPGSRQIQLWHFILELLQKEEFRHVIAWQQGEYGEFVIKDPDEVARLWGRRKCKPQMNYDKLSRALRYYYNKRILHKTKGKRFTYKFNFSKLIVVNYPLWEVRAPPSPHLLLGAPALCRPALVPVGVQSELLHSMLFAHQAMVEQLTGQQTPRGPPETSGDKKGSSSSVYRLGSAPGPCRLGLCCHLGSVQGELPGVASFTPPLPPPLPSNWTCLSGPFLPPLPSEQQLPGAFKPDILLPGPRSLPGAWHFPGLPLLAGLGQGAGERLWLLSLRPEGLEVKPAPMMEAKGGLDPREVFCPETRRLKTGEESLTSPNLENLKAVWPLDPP
Outline: as §1

ETS2 = molecular target: T4, ETS2 (Homo sapiens, UniProt P15036 1-469)
T4 sequence: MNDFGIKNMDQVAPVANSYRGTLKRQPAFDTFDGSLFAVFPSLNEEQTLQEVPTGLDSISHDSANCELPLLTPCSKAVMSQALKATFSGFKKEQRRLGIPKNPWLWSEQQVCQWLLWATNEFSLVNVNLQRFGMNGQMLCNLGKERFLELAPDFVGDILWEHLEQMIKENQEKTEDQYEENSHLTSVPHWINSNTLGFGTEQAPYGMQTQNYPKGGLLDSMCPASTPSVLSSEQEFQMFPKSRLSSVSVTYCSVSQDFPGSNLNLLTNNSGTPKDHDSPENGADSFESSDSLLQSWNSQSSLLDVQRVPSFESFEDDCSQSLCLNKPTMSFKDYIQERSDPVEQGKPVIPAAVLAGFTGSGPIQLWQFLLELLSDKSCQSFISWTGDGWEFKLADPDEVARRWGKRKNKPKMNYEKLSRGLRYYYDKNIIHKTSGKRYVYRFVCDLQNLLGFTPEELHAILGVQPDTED
Outline: as §1

SPDEF = molecular target: T5, SPDEF (Homo sapiens, UniProt O95238 1-335)
T5 sequence: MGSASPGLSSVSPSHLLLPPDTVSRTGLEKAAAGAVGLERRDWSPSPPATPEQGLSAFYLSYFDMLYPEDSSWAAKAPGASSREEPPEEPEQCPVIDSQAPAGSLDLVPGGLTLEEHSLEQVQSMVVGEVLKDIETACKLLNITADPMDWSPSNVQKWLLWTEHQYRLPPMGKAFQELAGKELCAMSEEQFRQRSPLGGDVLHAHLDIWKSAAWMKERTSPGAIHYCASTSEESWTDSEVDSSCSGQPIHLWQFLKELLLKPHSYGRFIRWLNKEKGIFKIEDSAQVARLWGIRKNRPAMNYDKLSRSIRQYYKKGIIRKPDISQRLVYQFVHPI
Outline: as §1

ETV3 = molecular target: T6, ETV3 (Homo sapiens, UniProt P41162-2 1-143)
T6 sequence: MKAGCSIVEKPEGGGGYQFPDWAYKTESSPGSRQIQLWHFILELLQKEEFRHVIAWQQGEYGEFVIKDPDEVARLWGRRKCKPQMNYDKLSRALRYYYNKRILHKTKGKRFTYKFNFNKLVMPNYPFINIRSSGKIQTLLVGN
Outline: as §1

ETV6 = ETV6 (Homo sapiens, UniProt P41212 1-452)
Outline: as §1

Chain of ETV5 (P41161 whole entry): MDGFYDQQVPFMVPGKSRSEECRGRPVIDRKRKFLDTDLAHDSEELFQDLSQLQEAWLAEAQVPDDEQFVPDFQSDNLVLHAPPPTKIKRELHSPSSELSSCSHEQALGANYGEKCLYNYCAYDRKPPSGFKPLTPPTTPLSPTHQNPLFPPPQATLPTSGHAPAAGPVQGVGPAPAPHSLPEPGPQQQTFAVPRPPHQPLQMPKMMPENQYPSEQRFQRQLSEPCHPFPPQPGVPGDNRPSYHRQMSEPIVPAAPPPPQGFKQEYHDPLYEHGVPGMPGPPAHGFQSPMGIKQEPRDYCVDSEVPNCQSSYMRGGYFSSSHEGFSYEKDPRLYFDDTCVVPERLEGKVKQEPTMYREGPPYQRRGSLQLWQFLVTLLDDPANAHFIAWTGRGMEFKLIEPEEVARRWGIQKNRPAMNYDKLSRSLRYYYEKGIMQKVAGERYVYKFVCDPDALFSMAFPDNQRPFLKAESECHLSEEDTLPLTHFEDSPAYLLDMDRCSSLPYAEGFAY
Chain of ETV6 (P41212 whole entry): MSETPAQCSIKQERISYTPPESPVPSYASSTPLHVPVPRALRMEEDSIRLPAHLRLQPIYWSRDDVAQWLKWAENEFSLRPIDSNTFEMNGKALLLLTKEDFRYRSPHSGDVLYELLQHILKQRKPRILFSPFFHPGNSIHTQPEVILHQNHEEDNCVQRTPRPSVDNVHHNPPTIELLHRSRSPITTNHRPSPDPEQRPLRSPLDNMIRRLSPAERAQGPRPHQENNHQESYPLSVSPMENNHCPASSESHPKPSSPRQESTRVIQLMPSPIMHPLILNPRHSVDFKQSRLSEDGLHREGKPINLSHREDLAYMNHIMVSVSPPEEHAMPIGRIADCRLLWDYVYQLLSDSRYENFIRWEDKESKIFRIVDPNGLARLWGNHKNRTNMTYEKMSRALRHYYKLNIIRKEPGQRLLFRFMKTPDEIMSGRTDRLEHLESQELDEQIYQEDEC
Chain of ELF4 (Q99607 whole entry): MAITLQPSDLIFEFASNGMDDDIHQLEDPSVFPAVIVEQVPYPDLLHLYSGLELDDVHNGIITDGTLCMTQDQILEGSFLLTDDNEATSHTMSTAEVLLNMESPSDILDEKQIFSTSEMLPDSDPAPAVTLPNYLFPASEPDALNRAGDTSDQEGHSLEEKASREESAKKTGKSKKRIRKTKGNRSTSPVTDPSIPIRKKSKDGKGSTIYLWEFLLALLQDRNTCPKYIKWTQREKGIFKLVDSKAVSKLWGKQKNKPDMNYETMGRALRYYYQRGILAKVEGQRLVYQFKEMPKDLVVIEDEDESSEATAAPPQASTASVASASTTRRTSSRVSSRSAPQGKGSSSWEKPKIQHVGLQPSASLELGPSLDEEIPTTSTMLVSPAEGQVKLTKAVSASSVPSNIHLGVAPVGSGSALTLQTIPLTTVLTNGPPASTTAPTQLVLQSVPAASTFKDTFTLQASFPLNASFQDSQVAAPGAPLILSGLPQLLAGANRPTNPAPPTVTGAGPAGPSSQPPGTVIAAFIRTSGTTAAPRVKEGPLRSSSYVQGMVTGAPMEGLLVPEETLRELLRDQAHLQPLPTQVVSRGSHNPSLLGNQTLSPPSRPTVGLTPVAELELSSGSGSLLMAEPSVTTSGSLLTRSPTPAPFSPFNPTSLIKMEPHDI
Chain of ETV1 (P50549 whole entry): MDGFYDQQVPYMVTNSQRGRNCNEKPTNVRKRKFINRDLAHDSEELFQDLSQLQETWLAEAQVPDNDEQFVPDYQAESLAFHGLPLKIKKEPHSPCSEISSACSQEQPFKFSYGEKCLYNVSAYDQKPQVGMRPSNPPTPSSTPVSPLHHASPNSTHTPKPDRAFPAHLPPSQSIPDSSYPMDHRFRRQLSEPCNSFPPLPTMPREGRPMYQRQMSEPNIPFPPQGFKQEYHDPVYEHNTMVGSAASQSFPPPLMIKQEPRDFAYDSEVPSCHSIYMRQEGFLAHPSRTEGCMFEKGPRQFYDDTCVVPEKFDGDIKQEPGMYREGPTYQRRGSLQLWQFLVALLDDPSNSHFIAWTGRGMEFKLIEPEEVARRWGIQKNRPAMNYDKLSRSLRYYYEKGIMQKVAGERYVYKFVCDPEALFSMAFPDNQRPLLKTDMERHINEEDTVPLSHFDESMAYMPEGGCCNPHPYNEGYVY

CGGAAC
binding signal (FEV): 1.16 fold enrichment (6-mer frequency, TF over GST control) | binding signal (ETV5): 1.29 fold enrichment (6-mer frequency, TF over GST control) | binding signal (SPIC): 1.09 fold enrichment (6-mer frequency, TF over GST control) | binding signal (ELF4): 1.04 fold enrichment (6-mer frequency, TF over GST control) | binding signal (ETV1): 1.23 fold enrichment (6-mer frequency, TF over GST control) | binding signal (ETV3L): 1.11 fold enrichment (6-mer frequency, TF over GST control) | binding signal (ETS2): 1.18 fold enrichment (6-mer frequency, TF over GST control) | binding signal (SPDEF): 1.32 fold enrichment (6-mer frequency, TF over GST control) | binding signal (ETV3): 1.31 fold enrichment (6-mer frequency, TF over GST control) | binding signal (ETV6): 1.12 fold enrichment (6-mer frequency, TF over GST control)
